# Values without a mark were called inactive. No rule for the calls is given here.
# Biological target: Pantothenate synthetase (Mycobacterium tuberculosis (strain ATCC 25618 / H37Rv)) (UniProt P9WIL5)
# Experiment: Coupled enzyme confirmation of inhibitors against recombinant Mtb PanC (AID 375);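 also: 0% = full reaction with vehicle and 100% = no enzyme background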
# Conditions: coupled enzyme assay; at 10 µM, hits give high values
# Chain of Pantothenate synthetase (Mycobacterium tuberculosis (strain ATCC 25618 / H37Rv)) (P9WIL5 whole entry, looked up): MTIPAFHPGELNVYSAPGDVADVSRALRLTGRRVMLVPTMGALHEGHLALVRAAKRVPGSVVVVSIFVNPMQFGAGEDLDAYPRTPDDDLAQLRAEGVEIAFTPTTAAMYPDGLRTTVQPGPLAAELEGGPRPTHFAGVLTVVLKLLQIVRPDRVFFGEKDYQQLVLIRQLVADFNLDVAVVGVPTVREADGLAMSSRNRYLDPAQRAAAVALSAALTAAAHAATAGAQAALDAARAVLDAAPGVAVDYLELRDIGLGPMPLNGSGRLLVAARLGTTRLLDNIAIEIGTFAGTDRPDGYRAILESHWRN
row,Structure (SMILES),inhibition [%]
1,CCCc1nc2ccccc2c(=O)n1NC(=O)c1c(O)c2cccc3c2n(c1=O)CCC3,0
2,CCOc1cccc(C(=O)N2CCCCC2c2cccnc2)c1 (configuration not stated),0
3,COc1ccccc1CC(NC(C)=O)C(=O)NC1CCN(c2nnnn2-c2ccccc2)CC1 (configuration not stated),0
4,C=CCn1c(=O)/c(=C/c2ccc(O)cc2)s/c1=C(/C#N)c1nnc2n1CCCCC2,0
5,CCOc1cc(S(=O)(=O)NCc2ccc3c(c2)OCO3)ccc1F,2
6,COCc1nnc(SCC(=O)NC(C)c2ccccc2)n1-c1ccccc1 (configuration not stated),4
7,O=C1Nc2ccccc2OC1CC(=O)N1CCCC1 (configuration not stated),0
8,O=C(COC(=O)c1ccccc1O)Nc1ccc(OC(F)F)cc1,0
9,Cc1cc2c(cc1C)C(=O)NC(C)(C)C2,0
10,Cc1cc(C)n2c(SCCN3C(=O)c4ccccc4C3=O)nnc2n1,0
11,Cc1cc(C)cc(NC(=O)C2CCCN(S(=O)(=O)c3cnc[nH]3)C2)c1 (configuration not stated),0
12,COc1cccc(Oc2ccc(N)cc2)c1,0
13,COC(=O)c1nnn(-c2ccccc2)c1N,4
14,CCOC(=O)c1ccccc1NC(=O)Cn1cnc2c(cnn2-c2ccc(OC)cc2)c1=O,0
15,CCc1c(C)n([O-])c2c([n+]1=O)CCC2,0
16,COc1ccc(Cl)c(NCCC(=O)O)c1,0
17,COC(=O)c1ccc(Cl)c(NC(C)=O)c1,4
18,Cn1c(=O)cc(SCC(=O)NCc2cccnc2)c2ccccc21,4
19,CCCCn1c(SCc2cccnc2)nc2c1c(=O)n(C)c(=O)n2C,0
20,CCOC(=O)c1cc(NC(=O)SCC(=O)O)c(C)nc1C,0
21,O=C(CSc1nnc(Cn2nnc(-c3ccccc3)n2)n1-c1ccccc1)Nc1ccc(F)cc1,1
22,COc1ccc(C(=O)OC(COc2ccccc2)Cn2ccnc2)cc1 (configuration not stated),0
23,O=C(O)c1ccccc1S,0
24,N#CCCn1ccc(NC(=O)c2ccc(Cl)cc2)n1,0
25,Cn1c(SCc2ccccc2)nnc1C1CCCNC1 (configuration not stated),0
26,CCOc1ccc(-c2cn(S(=O)(=O)c3cccc4nsnc34)nc2N)cc1,0

row,Structure (SMILES),inhibition [%]
1,COc1cc(=O)[nH]c(SCc2c(F)c(F)c(F)c(F)c2F)n1,2
2,O=C(NCCCN1CCCC1=O)c1cccnc1,4
3,O=C(O)C1CCCN1c1ncnc2c1oc1ccccc12 (configuration not stated),0
4,O=S(=O)(c1ccc2ccccc2c1)N1CCCCC1,0
5,Cc1cc(NC(=O)CCCN2C(=O)c3cccnc3C2=O)no1,0
6,CCOC(=O)N1CCN(C(=O)CCc2ccc(S(=O)(=O)NCCc3ccccc3)cc2)CC1,3
7,CCCOc1ccc(S(=O)(=O)NCCCN2CCOCC2)c2ccccc12,0
8,CC1CCN(c2c(NCc3ccc(C(=O)N4c5ccccc5CC4C)cc3)c(=O)c2=O)CC1 (configuration not stated),0
9,COc1ccc(OC)c2[nH]c(=O)c(CCNC(=O)C(C)C)cc12,0
10,Cn1cccc1C(=O)NC(=O)CSc1nnc(C2CC2)n1-c1ccccc1,0
11,OC1(c2cccc(C(F)(F)F)c2)CCNCC1,4
12,COc1ccc(CNC(=O)CCc2nc(-c3ccccc3F)no2)c(OC)c1,0
13,CSc1ccccc1N=CC1=C(O)CC(C)(C)CC1=O,0
14,CCCC(C(=O)NCc1ccco1)N(C(=O)CNS(=O)(=O)c1ccc(Cl)cc1)C1CCCC1 (configuration not stated),0
15,O=C1c2ccccc2-c2nc3ncnn3c(-c3ccccc3)c21,0
16,COC(=O)c1sc(NC(=O)COc2ccccc2OC)nc1C,0
17,Cc1c(C(=O)O)c(-c2ccccc2)nn1-c1ccccc1,2
18,COc1ccc(-c2nc(CCNC(=O)c3ccco3)cs2)cc1OC,5
19,O=C(OCCN1C(=O)c2ccccc2C1=O)c1ccc(S(=O)(=O)N2CCCCCC2)cc1,0
20,Cc1noc(C)c1CSc1nnc2scc(-c3ccc(Cl)cc3)n12,0
21,O=C(O)c1ccc2c3c(ncnc13)-c1ccccc1C2=O,1
22,Cn1c(SCC(N)=O)nnc1C1CCN(C(=O)NCc2ccccc2)CC1,0
23,O=C(CSc1nc2ccccc2c(=O)n1CCC(=O)N1CCCCC1)NCc1ccccc1,0
24,CCn1c(=O)cc(OCC(=O)NCCCN2CC(C)CC(C)C2)c2ccccc21 (configuration not stated),3
25,O=C(Cc1ccc(S(=O)(=O)N2CCCC2)s1)Nc1nc2c(s1)CCCC2,1
26,CCOc1ccc(-c2nnc3sc(-c4c(OC)cccc4OC)nn23)cc1,0

row,Structure (SMILES),inhibition [%]
1,CCCCc1nc(NCCNC(=O)c2ccco2)c(C#N)c2c1CSC(C)(C)C2,3
2,CN1CCN(C(=O)c2ccc3c(=O)n(CCc4ccccc4)c(=S)[nH]c3c2)CC1,0
3,c1ccc(-c2ccccc2OCCn2cncn2)cc1,5
4,c1ccc(-c2cc(CSc3nc4ccccc4[nH]3)on2)cc1,0
5,Cc1ccc(F)cc1NC(=O)c1cccc2nccnc12,1
6,Clc1ccc(SCCCCn2ccnc2)cc1,8
7,CCOc1ccc(-c2nc(C#N)c(N3CCN(C)CC3)o2)cc1,2
8,CNC(=O)c1ccccc1NC(=O)c1c(O)c2c([nH]c1=O)CCCC2,7
9,CCN1CCN(Cc2c(C)[nH]c3ccc(OC)cc3c2=O)CC1,1
10,CCn1ncc(C2=NOC(C(=O)NCc3ccc(Cl)cc3)C2)c1C (configuration not stated),0
11,c1ccc(-c2nnc(OCCN3CCOCC3)c3ccccc23)cc1,0
12,CCOC(=O)C1=C(CC)Nc2ccccc2N=C1NC(=O)Nc1ccccc1OC,2
13,CC1(C)C(c2cccs2)=[N+]([O-])C2(CCCCC/C2=N\O)N1O (configuration not stated),6
14,Cc1cc(C)n(-c2nc3nonc3nc2-n2nc(C)cc2C)n1,0
15,O=C(OCC(=O)N1CCCC1)c1ccccc1OCc1ccccc1,0
16,COc1ccc(NC(=O)C(C)NS(=O)(=O)c2ccccc2)cc1Cl (configuration not stated),10
17,Cc1nc(N2CCN(c3ncccn3)CC2)c2oc3ccccc3c2n1,2
18,COc1ccc(CNC(=O)c2nnn(Cc3ccc(OC)cc3)c2N)cc1,0
19,O=C(NC1CCCCC1)C(c1ccc(Cl)cc1)N(C(=O)c1cnccn1)c1ccc2c(c1)OCO2 (configuration not stated),0
20,CC(C)N(C(=O)N1CCC(c2nc(-c3ccncc3)no2)CC1)C(C)C,0
21,O=c1c2c3nc4ccccc4nc3n(CC3CCCO3)c2ncn1CCc1ccccc1 (configuration not stated),9
22,CN(Cc1cccs1)C(=O)CCc1ccc(S(=O)(=O)N2CCOCC2)cc1,1
23,COc1ccc2[nH]c(=O)c(CN(C(=O)c3ccncc3)C(C)C)cc2c1,0
24,NS(=O)(=O)c1ccc(CCNC(=O)CCC2COc3ccccc3O2)cc1 (configuration not stated),0
25,CCOC(=O)CSc1nnc(CNC(=O)c2ccc(OC)c(OC)c2)n1C,0
26,COC(=O)c1ccc(CSc2nc3c(cnn3-c3ccc(F)cc3)c(=O)[nH]2)o1,4

row,Structure (SMILES),inhibition [%]
1,Cn1c(=O)c2c(nc(SCc3nn[nH]n3)n2Cc2ccccc2F)n(C)c1=O,0
2,Cc1c(O)c(CN2CCCC(C)C2)cc2c3c(c(=O)oc12)CCC3 (configuration not stated),9
3,COc1cc2c(cc1OC)CN(C(=O)COc1ccc(C)c(C)c1)CC2,1
4,Cc1oc(-c2ccccc2F)nc1CS(=O)(=O)CC(=O)NCc1ccco1,0
5,CCOC(=O)c1ccc(N2Cc3cc(C)c(C)cc3C2)cc1O,2
6,CC(=O)Nc1cc2c(nc1C)nc(C)n2Cc1ccc(Br)cc1,0
7,COc1ccc(N2C(=O)CC(NC3CC3)C2=O)cc1 (configuration not stated),0
8,Cc1ccccc1-n1nnc2c(=O)oc3ccccc3c21,0
9,CNC(=O)CSc1nnc(-c2cccc(S(=O)(=O)N3CCOCC3)c2)n1-c1ccc(F)cc1,0
10,CC(C)CCn1c(=O)c2ccccc2n2c(CN(C)Cc3ccccc3)nnc12,0
11,CC1Oc2ccccc2N(CC(=O)NCc2cccs2)C1=O (configuration not stated),0
12,COc1cccc(C(=O)Nc2ccc(NC(C)=O)cn2)c1,0
13,COC(=O)C1(C(=O)OC)Sc2ccccc2C1=O,3
14,Cc1ccc2cc(CN(Cc3ccc4c(c3)OCO4)Cc3nnnn3Cc3ccco3)c(=O)[nH]c2c1C,0
15,O=C(CCCC(=O)N(CC(=O)NC1CCCCC1)Cc1ccc2c(c1)OCO2)Nc1ccccn1,2
16,CC(C)C(C(=O)Nc1ccc2c(c1)OCO2)N1C(=O)c2ccccc2C1=O (configuration not stated),0
17,COc1cc(C(=O)N2CCCC(c3nc(-c4cccs4)no3)C2)cc(OC)c1OC (configuration not stated),0
18,Cc1ccc(C)c(N(CC(=O)NC2CCCC2)C(=O)CCCC(=O)Nc2ccccn2)c1,2
19,O=C(NCc1ccc2c(c1)OCO2)C1CCCN(S(=O)(=O)c2cccc3cccnc23)C1 (configuration not stated),0
20,COc1cccc(-c2nc3n(n2)C(c2ccccc2Cl)C(C(N)=O)=C(C)N3)c1 (configuration not stated),0
21,Cc1cc(NC(=O)CCC(=O)N(CCc2ccccc2)C(C(=O)NC2CCCC2)c2ccco2)no1 (configuration not stated),7
22,COc1ccc(CSCCN)cc1Cl,0
23,CCOC(=O)N1CCC(N2C(=O)c3ccccc3C2Nc2cccnc2)CC1 (configuration not stated),4
24,COc1ccc(C(C(C(=O)c2cccs2)N2CCOCC2)N2CCOCC2)cc1OC (configuration not stated),0

# From PubChem BioAssay
